In PubChem BioAssay (NCATS):
Records with an inconclusive call do not appear. Activity calls are given as the source filed them. Unless noted, calls come from the whole dose curve; as a rule, active = well fitted curve in the direction sought with a large enough effect; inconclusive = small, poorly fitted or top-dose-only effect, or another doubt; inactive = no such curve, though single readings can be large; an effect the other way counts as inactive or inconclusive.

Tests used:
[1] = qHTS for Inhibitors of Plasmodium falciparum (DD2) proliferation (AID 504314); note: potency is the fitted concentration of half-maximal effect; conditions: P. falciparum Dd2 in erythrocytes, SYBR Green growth, 72 h; series mostly up to 1.12 µM
In short: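 Fluorescence read-out (ex 485/em 535 nm) of SYBR Green-stained parasite DNA quantifies intraerythrocytic growth. Cultures at 0.3% parasitemia and 2.5% hematocrit were treated for 72 h; data normalized to DMSO and 0.29 uM artemisinin wells.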

[2] = qHTS for Inhibitors of Plasmodium falciparum (GB4) proliferation (AID 504315); note: nearly all actives have a fitted effect of over 50% in size; note: potency is the fitted concentration of half-maximal effect; conditions: P. falciparum GB4 in erythrocytes, SYBR Green DNA, 72 h; series mostly up to 6.7 µM
In short: (§1)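 Erythrocytes infected with P. falciparum line (0.3% parasitemia, 2.5% hematocrit final) incubated with compounds 72 h at 37 °C, 5% CO2; SYBR Green lysis buffer added, fluorescence read next day. Normalized to 0.29 uM artemisinin and DMSO.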

[3] = qHTS for Inhibitors of Plasmodium falciparum (7G8) proliferation (AID 504316); note: nearly all actives have a fitted effect of over 65% in size; note: potency is the fitted concentration of half-maximal effect; conditions: P. falciparum 7G8 in erythrocytes, SYBR Green DNA, 72 h; series mostly up to 6.7 µM
In short: as §1

[4] = qHTS for Inhibitors of Plasmodium falciparum (HB3) proliferation (AID 504318); note: nearly all actives have a fitted effect of over 60% in size; note: potency is the fitted concentration of half-maximal effect; conditions: P. falciparum HB3 in erythrocytes, SYBR Green DNA, 72 h; series mostly up to 7.21 µM
In short: as §1

[5] = qHTS for Inhibitors of Plasmodium falciparum (CP250) proliferation (AID 504320); note: potency is the fitted concentration of half-maximal effect; conditions: P. falciparum CP250 in erythrocytes, SYBR Green DNA, 72 h; series mostly up to 6.7 µM
In short: as §1

[6] = target: 3',5'-cyclic-AMP phosphodiesterase 4B (Homo sapiens) (UniProt Q07343); assay: qHTS Assay for Inhibitors of PDE-IV (AID 607; active = well fitted activation curve with a large enough effect in the main read-out, with a control signal flat, not every such curve was filed as active); conditions: HEK293 ACTOne CNG channel cells, membrane potential fluorescence; series mostly up to 22.9 µM
In short: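 Live HEK293 cells with a modified cyclic nucleotide-gated (CNG) channel report intracellular cAMP via membrane-potential dye fluorescence (ex 535/em 590 nm). Endogenous PDE-IV was targeted. Compounds were tested at up to 22.9 uM final; RO 20-1724 100 uM served as control.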

[7] = target: Cytochrome P450 2D6 (Homo sapiens) (UniProt P10635); assay: qHTS Assay for Inhibitors and Substrates of Cytochrome P450 2D6 (AID 891); conditions: recombinant CYP2D6, luciferin-ME EGE luminescence; series mostly up to 57.1 µM;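 note: luciferin methyl ether substrate demethylated by CYP2D6 with NADPH regeneration; nearly all actives have a fitted effect of over 60% in size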
In short: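 Human CYP2D6 (5 nM) with 30 uM Luciferin-ME EGE (at Km) in 100 mM KPO4, compound preincubated 10 min, then NADPH regeneration system for 60 min at room temperature. Luciferin read by luminescence; normalized to 1.43 uM quinidine.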

[8] = target: Cytochrome P450 2C19 (Homo sapiens) (UniProt P33261); assay: qHTS Assay for Inhibitors and Substrates of Cytochrome P450 2C19 (AID 899); conditions: recombinant CYP2C19, luciferin-H EGE luminescence; series mostly up to 57.1 µM; note: nearly all actives have a fitted effect of over 60% in size
In short: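 5 nM human CYP2C19 with 10uM Luciferin-H EGE (at KM) in 50mM KPO4, compound preincubated 10 min at 37C, then NADPH regeneration for 60 min at 37C. Luciferin read by luminescence after detection reagent; normalized to 57uM ketoconazole as full inhibition.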

[9] = target: Mitogen-activated protein kinase 10 (Mus musculus) (UniProt Q61831); assay: JNK3 AlphaScreen Assay (AID 530; active = well fitted curve in either direction with a large enough effect, not every such curve was filed as active;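 note: kinase came from lysate of stimulated human HepG2 cells; signal reports phosphorylation of biotinylated GST-cJun 1-79 at Ser73 with 10 µM ATP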); conditions: JNK3 lysate, c-Jun phosphorylation; series mostly up to 57.1 µM
In short: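 Pre-activated (IL-1β/TNFα) JNK3 in HepG2 lysates phosphorylates biotin-GST-cJun(1-79), 10 uM ATP; anti-phospho-cJun(Ser73) AlphaScreen read at room temperature, pH 7.6 Tris buffer. Compounds pre-incubated 15 min as titrations.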

[10] = target: Cytochrome P450 2C9 (Homo sapiens) (UniProt P11712); assay: qHTS Assay for Inhibitors and Substrates of Cytochrome P450 2C9 (AID 883); conditions: recombinant CYP2C9, luciferin-H luminescence, 60 min; series mostly up to 57.1 µM; note: nearly all actives have a fitted effect of over 60% in size
In short: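 Human CYP2C9 (10nM) with Luciferin-H at 100uM (its KM) in 25mM KPO4; compound preincubated 10 min at 37C, then NADPH regeneration for 60 min at 37C. Luciferin read by luminescence after detection reagent; normalized to 57uM sulphaphenazole as full inhibition.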

Measured: Potency

Cytochrome P450 2D6 (Homo sapiens), sequence (P10635 whole entry, looked up): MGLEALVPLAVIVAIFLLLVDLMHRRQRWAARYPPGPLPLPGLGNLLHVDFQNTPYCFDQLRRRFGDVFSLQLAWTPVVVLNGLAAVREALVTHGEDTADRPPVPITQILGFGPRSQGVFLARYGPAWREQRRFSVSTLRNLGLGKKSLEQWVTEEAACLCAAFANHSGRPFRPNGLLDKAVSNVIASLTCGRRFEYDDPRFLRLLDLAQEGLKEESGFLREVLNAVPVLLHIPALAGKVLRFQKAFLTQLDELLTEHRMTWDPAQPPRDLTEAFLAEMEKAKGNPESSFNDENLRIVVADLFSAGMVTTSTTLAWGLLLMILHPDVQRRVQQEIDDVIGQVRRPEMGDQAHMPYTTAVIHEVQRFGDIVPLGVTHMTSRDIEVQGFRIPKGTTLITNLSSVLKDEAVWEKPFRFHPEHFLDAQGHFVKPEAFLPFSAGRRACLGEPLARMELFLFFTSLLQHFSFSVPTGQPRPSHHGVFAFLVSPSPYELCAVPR
3',5'-cyclic-AMP phosphodiesterase 4B (Homo sapiens), sequence (Q07343 whole entry, looked up): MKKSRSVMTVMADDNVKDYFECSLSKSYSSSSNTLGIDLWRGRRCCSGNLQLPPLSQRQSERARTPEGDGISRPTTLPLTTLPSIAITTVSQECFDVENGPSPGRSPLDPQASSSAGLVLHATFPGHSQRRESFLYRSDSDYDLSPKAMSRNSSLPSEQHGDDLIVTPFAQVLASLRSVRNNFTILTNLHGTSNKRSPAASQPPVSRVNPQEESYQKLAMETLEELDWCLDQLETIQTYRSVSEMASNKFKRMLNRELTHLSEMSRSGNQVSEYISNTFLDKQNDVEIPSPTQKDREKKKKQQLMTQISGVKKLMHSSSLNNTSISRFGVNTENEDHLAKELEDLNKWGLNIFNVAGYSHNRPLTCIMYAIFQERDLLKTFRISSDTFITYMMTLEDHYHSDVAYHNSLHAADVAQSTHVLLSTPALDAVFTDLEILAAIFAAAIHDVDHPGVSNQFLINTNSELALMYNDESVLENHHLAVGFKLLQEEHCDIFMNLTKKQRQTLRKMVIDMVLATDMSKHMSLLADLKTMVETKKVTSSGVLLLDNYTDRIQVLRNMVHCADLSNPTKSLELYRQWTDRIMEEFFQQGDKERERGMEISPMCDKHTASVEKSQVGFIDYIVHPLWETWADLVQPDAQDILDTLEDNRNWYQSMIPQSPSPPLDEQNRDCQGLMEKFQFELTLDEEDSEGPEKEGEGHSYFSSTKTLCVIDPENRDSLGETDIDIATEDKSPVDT
Cytochrome P450 2C19 (Homo sapiens), sequence (P33261 whole entry, looked up): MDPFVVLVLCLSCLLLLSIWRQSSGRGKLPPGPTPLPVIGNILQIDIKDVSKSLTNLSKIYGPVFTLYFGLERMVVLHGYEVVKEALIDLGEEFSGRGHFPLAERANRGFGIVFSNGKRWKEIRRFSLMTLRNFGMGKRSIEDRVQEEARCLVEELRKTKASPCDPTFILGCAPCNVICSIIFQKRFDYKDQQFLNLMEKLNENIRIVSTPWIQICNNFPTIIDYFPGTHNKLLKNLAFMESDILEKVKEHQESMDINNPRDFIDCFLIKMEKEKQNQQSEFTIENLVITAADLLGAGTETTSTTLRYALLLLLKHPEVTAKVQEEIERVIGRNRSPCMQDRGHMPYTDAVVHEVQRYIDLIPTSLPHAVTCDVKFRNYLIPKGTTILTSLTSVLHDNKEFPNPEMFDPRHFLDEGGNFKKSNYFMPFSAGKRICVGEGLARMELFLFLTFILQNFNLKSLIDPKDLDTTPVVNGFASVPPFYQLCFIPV
Cytochrome P450 2C9 (Homo sapiens), sequence (P11712 whole entry, looked up): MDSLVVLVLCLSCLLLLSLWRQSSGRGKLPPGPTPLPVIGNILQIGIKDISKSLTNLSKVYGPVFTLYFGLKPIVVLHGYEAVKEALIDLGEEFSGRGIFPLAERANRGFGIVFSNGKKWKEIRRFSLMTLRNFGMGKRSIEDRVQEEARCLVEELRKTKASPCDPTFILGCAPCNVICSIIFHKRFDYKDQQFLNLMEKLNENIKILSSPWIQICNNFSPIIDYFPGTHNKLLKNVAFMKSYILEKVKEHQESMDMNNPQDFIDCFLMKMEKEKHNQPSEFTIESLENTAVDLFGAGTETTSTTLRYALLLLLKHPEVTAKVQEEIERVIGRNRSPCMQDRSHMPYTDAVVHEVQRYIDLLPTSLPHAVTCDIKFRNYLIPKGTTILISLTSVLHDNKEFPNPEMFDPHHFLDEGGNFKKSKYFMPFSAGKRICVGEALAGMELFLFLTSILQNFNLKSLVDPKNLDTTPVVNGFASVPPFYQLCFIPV

COCCN1C(=O)N[C@@H](c2cccc(C(F)(F)F)c2)C(C(=O)OC)=C1C
inactive: [1] | [2] | [3] | [4] | [5]

COC/C=C/C1=CC2=CC(=O)C(C)(OC(=O)c3cnc4ccccc4n3)C(=O)C2=CN1CC1CC1 (stereo not given)
inactive: [1] | [2] | [3] | [4] | [5]

COC(=O)CCC(=O)OC1(C)C(=O)C2=CN(CCN3CCOCC3)C(c3ccc(OC)cc3)=CC2=C(Br)C1=O (stereo not given)
inactive: [1] | [2] | [3] | [4] | [5]

CC1(OC(=O)c2ccc(Cl)nc2)C(=O)C=c2cc(-c3ccsc3)ncc2=C1OC(=O)C1CCCC1 (stereo not given)
inactive: [1] | [2] | [3] | [4] | [5]

COC/C=C/C1=CC2=CC(=O)C(C)(OC(=O)c3cnc4ccccc4n3)C(=O)C2=CN1C1CC1 (stereo not given)
inactive: [1] | [2] | [3] | [4] | [5]

CCOC(=O)CN1C(=O)N[C@@H](c2ccco2)C(C(=O)OC)=C1C
inactive: [1] | [2] | [3] | [4] | [5]

CCOC(=O)CCCNC(=O)N1CCc2nc(-c3ccccc3)c3c(c2C1)CO[C@@H](C)C3
inactive: [1] | [2] | [3] | [4] | [5]

COc1ccc(NC(=O)N2CCc3nc(COc4ccccc4)c4c(c3C2)CO[C@@H](C)C4)cc1
inactive: [1] | [2] | [3] | [4] | [5]

COC(=O)C1=C(C(=O)OC)[C@@H]2Nc3ccccc3[C@@]23C[C@@H](C(=O)OC)N(S(=O)(=O)c2ccc(C)cc2)C3=N1
inactive: [1] | [2] | [3] | [4] | [5]

CCOC(=O)CN1C(=O)N[C@@H](CCc2ccccc2)C(C(C)=O)=C1C
inactive: [1] | [2] | [3] | [4] | [5]

COC(=O)CCCC1=CC2=CC(=O)C(C)(OC(=O)c3cccs3)C(=O)C2=CN1c1ccccc1 (stereo not given)
inactive: [1] | [2] | [3] | [4] | [5]

CCN1C(=O)NC(c2ccco2)C(C(=O)OC)=C1C (stereo not given)
inactive: [1] | [2] | [3] | [4] | [5]

COC(=O)C1=C(C)N(Cc2ccccc2)C(=O)N[C@H]1CCc1ccccc1
inactive: [1] | [2] | [3] | [4] | [5]

COC(=O)CCC(=O)OC1(C)C(=O)C2=CN(C3CC3)C(c3ccc(OC)cc3)=CC2=C(Br)C1=O (stereo not given)
inactive: [1] | [2] | [3] | [4] | [5]

CCCCc1nc2c(c3c1C[C@H](C)OC3)CN(C(=O)N[C@@H](C)c1ccccc1)CC2
inactive: [1] | [2] | [3] | [4] | [5]

FC(F)(F)c1cc(NC(=S)NC23CC4CC(CC(C4)C2)C3)cc(C(F)(F)F)c1
active: [1] 753 nM | [2] 1070 nM | [3] 601 nM | [4] 478 nM | [5] 849 nM

COC(=O)C1=C(C(=O)OC)[C@@H]2N(Cc3ccccc3)c3ccccc3[C@@]23C[C@@H](C(=O)OC)N(C(=O)C2CCC2)C3=N1
inactive: [1] | [2] | [3] | [4] | [5]

CCOC(=O)CN1C(=O)N[C@@H](c2ccc(Br)cc2)C(C(=O)OC)=C1C
inactive: [1] | [2] | [3] | [4] | [5]

COC(=O)C1=C(C(=O)OC)[C@@H]2N(Cc3ccccc3)c3ccccc3[C@@]23C[C@@H](C(=O)OC)N(C(=O)c2ccco2)C3=N1
inactive: [1] | [2] | [3] | [4] | [5]

CCN1C(=O)N[C@@H](c2cccc(C(F)(F)F)c2)[C@H](C(=O)OC)[C@H]1C
inactive: [1] | [2] | [3] | [4] | [5]

COC(=O)CCCC1=CC2=C(c3ccccc3)C(=O)C(C)(OC(=O)C3CCCC3)C(=O)C2=CN1CCc1ccccn1 (stereo not given)
inactive: [1] | [2] | [3] | [4] | [5]

COC/C=C/C1=CC2=CC(=O)C(C)(OC(=O)c3cnc4ccccc4n3)C(=O)C2=CN1Cc1ccccc1 (stereo not given)
inactive: [1] | [2] | [3] | [4] | [5]

COC(=O)CCCC1=CC2=CC(=O)C(C)(OC(=O)c3cccs3)C(=O)C2=CN1C(CO)CO (stereo not given)
inactive: [1] | [2] | [4] | [5]

NCCC[C@@H](CC(=O)N[C@@H]1CCCC[C@H]1C(=O)N[C@H](CC(=O)N[C@@H](CCC(=O)O)CC(=O)O)Cc1ccccc1)NC(=O)C[C@H](Cc1ccccc1)NC(=O)[C@@H]1CCCC[C@H]1N
inactive: [6] | [7] | [8]

COC(=O)CCC(=O)OC1(C)C(=O)C=C2C=C(C3CC3)N(CCCCO)C=C2C1=O (stereo not given)
inactive: [1] | [2] | [4] | [5]

C=CC1=C2C=C(C3CC3)N(CCCCO)C=C2C(=O)C(C)(OC(=O)c2ccco2)C1=O (stereo not given)
inactive: [1] | [2] | [4] | [5]

O=C(NCc1ccccc1)[C@H]1C[C@@H]1[C@H](NP(=O)(c1ccccc1)c1ccccc1)c1ccccc1
inactive: [9] | [6]

CC(C)CON=C1C[C@@H](O)[C@@H](O)[C@@H]2[C@H]3C(=O)N(c4cccc(Oc5ccccc5)c4)C(=O)[C@@H]3CC[C@H]12
inactive: [1] | [2] | [4] | [5]

COC/C=C/C1=CC2=CC(=O)C(C)(OC(=O)c3cnc4ccccc4n3)C(=O)C2=CN1CCc1c[nH]c2ccccc12 (stereo not given)
inactive: [1] | [2] | [5]

COC(=O)C1=C(C)N(Cc2ccccc2)C(=O)N[C@H]1c1ccco1
inactive: [1] | [2] | [4] | [5]

COC(=O)[C@H]1C[C@@H]1[C@H](NS(=O)(=O)c1ccc(-c2ccccc2)cc1)c1ccccc1
inactive: [9]

CCCCc1nc2c(c3c1C[C@H](C)OC3)CN(C(=O)C1CC1)CC2
inactive: [1] | [2] | [5]

CCN1C(=O)N[C@@H](CCc2ccccc2)[C@H](C(=O)OC)[C@H]1C
inactive: [1] | [2] | [5]

CCOC(=O)NN=C1C[C@@H](O)[C@@H](O)[C@@H]2[C@H]3C(=O)N(C4CCCCC4)C(=O)[C@@H]3CC[C@@H]12
inactive: [1] | [2] | [4] | [5]

CC#CCN1c2ccccc2[C@]23C[C@@H](C(=O)OC)N(C(=O)COCc4ccccc4)C2=NC(C(=O)OC)=C(C(=O)OC)[C@H]13
inactive: [1] | [2] | [5]

COC(=O)[C@@]1(Cc2ccc(OC)cc2)[C@H]2c3cc(C(=O)N4CCCC4)n(CCSCCO)c3C[C@H]2CN1C(=O)c1ccccc1
inactive: [9]

Cc1ccc(S(=O)(=O)N[C@@H]2COC(=O)[C@@H](C)COC(=O)CC=C[C@H]2C)cc1
inactive: [1] | [2] | [4] | [5]

O=C(NCc1ccccc1)[C@@H]1C[C@H]1[C@@H](NP(=O)(c1ccccc1)c1ccccc1)c1ccccc1
inactive: [9] | [6]

CC(C)C[C@@H](CC(=O)N[C@@H](CCC(=O)O)CC(=O)O)NC(=O)[C@@H]1CNCC[C@H]1NC(=O)C[C@H](CCCN)NC(=O)C[C@H](Cc1c[nH]c2ccccc12)NC(=O)[C@@H]1CCCC[C@H]1N
inactive: [9] | [6] | [10] | [7] | [8]

NCCC[C@@H](CC(=O)N[C@@H]1CCCC[C@H]1C(=O)N[C@H](CC(=O)N[C@@H](CCC(=O)O)CC(=O)O)Cc1ccccc1)NC(=O)C[C@H](Cc1ccccc1)NC(=O)[C@@H]1CNCC[C@H]1N
inactive: [6] | [10] | [7] | [8]

COC/C=C/C1=CC2=CC(=O)C(C)(OC(=O)c3cnc4ccccc4n3)C(=O)C2=CN1CCc1ccccn1 (stereo not given)
inactive: [1] | [2] | [4] | [5]

C=CCN1c2ccccc2[C@]23C[C@@H](C(=O)OC)N(C(=O)c4ccco4)C2=NC(C(=O)OC)=C(C(=O)OC)[C@H]13
inactive: [1] | [2] | [4] | [5]

CC1(OC(=O)CCc2ccccc2)C(=O)C=C2C=C(c3ccc(C#N)cc3)N(C3CCCCC3)C=C2C1=O (stereo not given)
inactive: [1] | [2] | [4] | [5]

CC(=O)c1ccc([C@@H]2C=C[C@H](O)[C@@H](CO)O2)cc1
inactive: [1] | [2] | [4] | [5]

CCOC(=O)C=CCCCC=CC(=O)c1ccccc1
inactive: [1] | [2] | [4] | [5]

CCCCC1=CC2=C(c3ccco3)C(=O)C(C)(OC(=O)c3ccc(OC)cc3)C(=O)C2=CN1c1ccccc1 (stereo not given)
inactive: [1] | [2] | [4] | [5]

COC(=O)[C@@H]1C[C@H]1[C@@H](NS(=O)(=O)c1ccc(-c2ccccc2)cc1)c1ccccc1
inactive: [9] | [6]

CC#CCN1c2ccccc2[C@]23C[C@@H](C(=O)OC)N=C2NC(C(=O)OC)=C(C(=O)OC)[C@H]13
inactive: [1] | [2] | [4] | [5]

COC(=O)[C@H](Cc1ccccc1)NC(=O)O[C@@H]1C(=O)c2cc(OC)ccc2O[C@H]1c1cccc(OC)c1
inactive: [1] | [2] | [4] | [5]

CC1(OC(=O)CCc2ccccc2)C(=O)C=C2C=C(c3ccc(C#N)cc3)N(Cc3ccccc3)C=C2C1=O (stereo not given)
inactive: [1] | [2] | [5]
